Assay outcomes as filed in PubChem.
M1 antag = blocks human M1 muscarinic receptor; CHO-K1 hM1, Fluo-8 calcium fluorescence, ACh EC80 antagonist; inhibition, % at 3 µM; actives 1.3% (n = 360,000);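 active means percent inhibition above its own plate's cutoff, namely the mean of that plate's compound wells plus 3 SD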;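 further: peak over basal fluorescence ratio during 140 s after agonist addition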
Target sequence (P11229 whole entry, looked up): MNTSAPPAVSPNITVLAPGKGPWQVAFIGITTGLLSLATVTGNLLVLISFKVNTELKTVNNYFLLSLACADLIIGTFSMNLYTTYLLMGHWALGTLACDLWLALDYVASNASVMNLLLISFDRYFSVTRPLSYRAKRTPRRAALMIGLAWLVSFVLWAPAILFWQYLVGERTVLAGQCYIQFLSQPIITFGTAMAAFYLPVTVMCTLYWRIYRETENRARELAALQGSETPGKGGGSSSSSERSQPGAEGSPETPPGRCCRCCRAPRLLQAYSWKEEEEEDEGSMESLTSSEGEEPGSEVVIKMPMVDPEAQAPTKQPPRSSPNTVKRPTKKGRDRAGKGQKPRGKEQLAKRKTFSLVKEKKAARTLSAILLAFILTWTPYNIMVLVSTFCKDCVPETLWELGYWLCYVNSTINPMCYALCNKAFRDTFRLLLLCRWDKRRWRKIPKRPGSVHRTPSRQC
CHO-K1 Ca antag = counter-screen for M1 antagonists: effect in parental CHO-K1 cells. ATP-induced calcium, Fluo-8 fluorescence. inhibition, % at 3 µM. actives 0.6% (n = 360,000);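 active means inhibition above a per-plate cutoff, the plate's mean sample inhibition plus 3 SD, cut at about 24% in these data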
CHRM1 PAM = human CHRM1 positive allosteric modulation; actives 0.088% (n = 360,000); CHO-K1 hM1, Fluo-8 calcium fluorescence, ACh EC20; 0% = ACh EC20, 100% = maximal ACh; activation, % at 3 µM; P11229; in the data active means activation above about 19%, passing the limit was not always enough
CHRM1 agonist = human M1 muscarinic receptor agonism; CHO-K1 hM1, Fluo-8 calcium fluorescence, agonist mode; 0% DMSO, 100% acetylcholine EC100; activation, % at 3 µM; actives 0.33% (n = 360,000);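 active means activation above the run's mean compound activation plus 3 SD, cut at about 16% in these data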;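 further: peak over basal fluorescence ratio within a 140 s kinetic read after compound addition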
M1 PAM parental = counter-screen for M1 PAMs: effect in parental CHO-K1 cells | ATP EC20, Fluo-8 calcium fluorescence; 0% at ATP EC20, 100% at ATP max | activation, % at 3 µM | actives 0.02% (n = 360,000);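 active means activation above the run cutoff, the mean activation of all test compounds plus 3 SD, cut at about 40% in these data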;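 further: peak over basal fluorescence ratio in a 140 s read after ATP addition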
CHO-K1 Ca ag = M1 agonist counterscreen hit in parental CHO-K1 cells. Fluo-8 calcium fluorescence; scaled to maximal ATP response, vehicle zero. activation, % at 3 µM. actives 0.48% (n = 360,000); in the data active means activation above about 15%;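 further: untransfected CHO-K1 host cells lacking M1 receptor as counterscreen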
Numbers stand for hits; - = inactive; . = no result given. Hits are enriched below; roughly 2.3% of the tested compounds scored in any of these assays.

SMILES	M1 antag	CHO-K1 Ca antag	CHRM1 PAM	CHRM1 agonist	M1 PAM parental	CHO-K1 Ca ag
CCC(C)NC(=O)c1c(N)n(/N=C/c2cccnc2)c2nc3ccccc3nc12 (configuration not stated)	-	25	-	-	-	-
CCc1c(C#N)c(SCCC(=O)Nc2ccc(F)cc2)nc2c1C(=O)CC(C)(C)C2	38	-	-	-	-	-
CCC(CC)C(=O)OCC(=O)C1(O)CCC2C3CCC4=CC(=O)CCC4(C)C3C(O)CC21C (configuration not stated)	68.5	-	-	-	-	-
O=C(COC(=O)c1cc(-c2ccccc2)nc2ccccc12)NCC1CCCO1 (configuration not stated)	-	-	-	-	-	-
COc1ccc(C2/C=C\CN(C(=O)Nc3ccccc3)CC(=O)N2Cc2ccc(F)cc2)cc1 (configuration not stated)	-	-	-	-	-	-
CCCCN(C)CCCNC(=O)c1cccc(N2CCCC2=O)c1	-	-	-	-	-	-
CN(C)C(=O)/C(=C\c1ccc(-c2cccc([N+](=O)[O-])c2)o1)NC(=O)c1ccccc1	-	-	-	-	-	-
CC(=O)NNC(=O)C(O)(c1ccccc1)c1ccccc1	-	-	-	-	-	-
COc1ccc(C(=O)OCC(=O)Nc2ccc(OC(F)F)cc2)c(OC)c1	-	25	-	-	-	-
CC(C)(CC(=O)N1CCN(c2ccc(Cl)cc2)CC1)CC1=NS(=O)(=O)c2ccccc2N1	30	-	-	-	-	-
O=C(c1ccc(NC(=S)NCc2ccco2)cc1)N1CCCCC1	-	-	-	-	-	-
S=C1NC[C@H](Cc2ccccc2)N1CC1CCN(CCCC2CCCC2)CC1	38	-	-	-	-	-
S=c1[nH]nc(COc2ccccc2)n1Cc1ccccc1	-	-	-	-	-	-
O=C(Cn1cc(S(=O)(=O)Cc2cccc(F)c2)c2ccccc21)N1CCOCC1	-	-	-	-	-	-
Cc1cc(C)cc(NC(=O)CN2CCCN(S(=O)(=O)c3ccc(Br)s3)CC2)c1	-	-	-	-	-	-
CC(=O)c1cccc(NC(=O)COc2ccccc2)c1	-	32	-	-	-	-
CC/C(=N\NC(=O)CSc1ncccn1)c1ccc2c(c1)OCCO2	-	25.6	-	-	-	-
COc1cc(CNCCNC(=O)c2nonc2N)ccc1OCc1ccc(Cl)cc1	-	-	-	-	-	17.0
O=C(N/N=C/c1ccccc1Br)c1ccc(CSc2cccc3cccnc23)cc1	-	-	-	-	-	-
Nc1nc(SCC(=O)O)[nH]c(=O)c1NC(=O)c1ccco1	-	-	-	-	-	-
CC(C)CC(=O)NC(Nc1ccc([N+](=O)[O-])cc1)C(Cl)(Cl)Cl (configuration not stated)	-	-	-	-	-	16
CCN1CCN(c2ccc(NC(=O)c3ccco3)cc2Cl)CC1	-	-	-	-	-	-
CCC1=NN2C(=N)/C(=C/c3cc(C)n(Cc4ccccc4)c3C)C(=O)N=C2S1	-	-	-	20	-	20
O=C(CN1C(=O)C(=O)c2ccccc21)NCCc1ccccc1	-	-	-	-	-	-
COc1nc(-c2ccccc2)ccc1-c1noc(C)n1	-	27.6	-	-	-	-
SMILES	M1 antag	CHO-K1 Ca antag	CHRM1 PAM	CHRM1 agonist	M1 PAM parental	CHO-K1 Ca ag
O=S1(=O)N[C@H](Cc2ccccc2)COc2cc(N3CC[C@H](O)C3)ccc21	.	-	.	.	-	-
CN1C[C@@H]2C(c3ccc(C(F)(F)F)cc3)C3(c4cccnc4)CC2(C3)[C@H]1c1ccccc1 (some centres not stated)	32	-	-	-	-	-
CCC(C)(C(=O)NC1CCCCC1)N(Cc1ccco1)C(=O)c1ccccn1 (configuration not stated)	-	-	-	-	-	-
O=C(Nc1ccc(N2CCN(c3ccc(C(F)(F)F)cn3)CC2)nc1)c1cccs1	-	-	-	-	-	-
C[C@@H]1CN([C@H](C)CO)C(=O)CCCn2cc(nn2)CO[C@H]1CN(C)C(=O)c1ccc2ccn(C)c2c1	-	-	-	-	-	-
CCOC(=O)c1cccnc1NC(=O)c1ccccc1	-	-	-	-	-	-
CCN1CCN(CCn2c(=S)[nH]c3ccccc3c2=O)CC1	86	-	-	-	-	-
N#Cc1c(F)cccc1N1CCN(Cc2ccc3c(c2)OCO3)CC1	66.1	-	-	-	-	-
COc1ccccc1OCCn1cc(C(=O)c2ccco2)c2ccccc21	-	-	-	-	-	19.7
Nc1cc(=O)[nH]c(SCc2ccc(Cl)cc2Cl)n1	-	-	-	-	-	15.1
O=S(=O)(NCc1ccccc1)NCc1ccc(Cl)cc1Cl	-	-	-	-	-	-
O=C1C(=C2CCc3ccccc32)Cc2ccccc21	-	-	-	-	-	-
Cc1cc(NC(=O)CS(=O)c2cn(Cc3cccc(Cl)c3)c3ccccc23)no1 (configuration not stated)	-	-	-	23	-	-
CC(C)(C)NC(=O)C(c1ccc(O)cc1)N(C(=O)Cn1nnc(-c2ccc(F)cc2)n1)c1ccccc1F (configuration not stated)	-	-	-	-	-	-
Cc1ccc(Cl)c(OCCCCN(C)Cc2ccccc2)c1	37.3	-	-	-	-	-
COc1ccc(CCNc2cc(C)nc3c(-c4ccccc4)cnn23)cc1OC	-	-	-	-	-	-
CCC(C)(C(=O)NC1CCCC1)N(Cc1cccs1)C(=O)c1ccc2c(c1)OCO2 (configuration not stated)	-	-	-	-	-	16
Cc1ccccc1NC(=O)CSc1nn2c(=O)c(C)nnc2s1	-	-	-	-	-	-
COC(=O)CCC(=O)OC1(C)C(=O)C=C2C=C(C3CC3)N(c3ccccc3)C=C2C1=O (configuration not stated)	28.4	-	-	-	-	-
Cc1cc(C)cc(NC(=S)N2C3CCCC2CC(NC(=O)C2CC2)C3)c1 (configuration not stated)	27.0	-	-	-	-	-
CN(C)c1ccc(C(CNC(=O)c2ccco2)N2CCCC2)cc1 (configuration not stated)	-	-	-	-	-	-
Oc1ccc2ccccc2c1C=Nc1ccccc1Br	-	-	-	-	-	-
CC(Oc1ccc(Br)cc1)C(=O)Nc1ccc(S(=O)(=O)Nc2nccs2)cc1 (configuration not stated)	-	-	-	-	-	-
Nc1ncnc2nc(SCc3ccc(Cl)cc3Cl)[nH]c12	-	-	-	-	-	-
